Here are results for 12 sequences from publication PMC8384837, “Expanding the binding specificity for RNA recognition by a PUF domain”.

Numbering of substitutions follows the chain as printed.

Assay in all cases: yeast three-hybrid, YBZ-1, SC-Leu-His + 0.5 mM 3-AT, 4 days
Conditions in all cases: tags: N-Gal4 AD-HA kept; label: inside an RPR1-promoter hybrid RNA with tandem MS2 sites; ssRNA

In assay [1] the target is PUM1 PUF domain R5-RRF (Homo sapiens, UniProt Q14671 828-1176, C1007R;Q1011F). The essentials: (§1)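 Pumilio-1 PUF domain libraries, randomized at the three base-contacting residues of each repeat, were co-expressed with matching RNA elements from a centromeric plasmid in strain YBZ-1, which carries a LexA–MS2 coat fusion and a HIS3 reporter. Transformants grew for four days on SC-Leu (input) or on SC-Leu-His + 0.5 mM 3-AT (selection), and the repeat regions were PCR-amplified and Illumina-sequenced. The interaction score is the log change in variant frequency from input to selection. That logarithm is base 2, with a pseudocount of 1 where a variant was absent.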

For assay [2], the target named is PUM1 PUF domain R5-KYA (Homo sapiens, UniProt Q14671 828-1176, C1007K;R1008Y;Q1011A). In a few lines:
as §1

For assay [3], the target named is PUM1 PUF domain R4-WGG (Homo sapiens, UniProt Q14671 828-1176, N971W;H972G;Q975G). In a few lines: as §1
Sequence of PUM1 PUF domain R4-WGG (Q14671 828-1176 N971W/H972G/Q975G): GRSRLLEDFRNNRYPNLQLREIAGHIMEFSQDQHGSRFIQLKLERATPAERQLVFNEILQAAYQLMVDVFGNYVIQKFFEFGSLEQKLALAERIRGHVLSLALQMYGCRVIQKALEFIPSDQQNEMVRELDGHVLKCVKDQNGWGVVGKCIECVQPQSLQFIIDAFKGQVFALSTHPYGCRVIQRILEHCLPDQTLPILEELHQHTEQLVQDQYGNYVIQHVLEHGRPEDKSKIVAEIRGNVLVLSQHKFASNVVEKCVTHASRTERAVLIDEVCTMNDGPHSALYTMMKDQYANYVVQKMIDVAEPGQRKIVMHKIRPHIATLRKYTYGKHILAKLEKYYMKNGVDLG
For assay [4], the target named is PUM1 PUF domain R5-RFW (Homo sapiens, UniProt Q14671 828-1176, C1007R;R1008F;Q1011W). The essentials: as §1
Assay [5] addresses PUM1 PUF domain R1-GCK (Homo sapiens, UniProt Q14671 828-1176, S863G;R864C;Q867K). In a few lines:
as §1

The target of assay [6] is T1, PUM1 PUF domain R6-VWI (Homo sapiens, UniProt Q14671 828-1176, N1043V;Y1044W;Q1047I).
T1 sequence: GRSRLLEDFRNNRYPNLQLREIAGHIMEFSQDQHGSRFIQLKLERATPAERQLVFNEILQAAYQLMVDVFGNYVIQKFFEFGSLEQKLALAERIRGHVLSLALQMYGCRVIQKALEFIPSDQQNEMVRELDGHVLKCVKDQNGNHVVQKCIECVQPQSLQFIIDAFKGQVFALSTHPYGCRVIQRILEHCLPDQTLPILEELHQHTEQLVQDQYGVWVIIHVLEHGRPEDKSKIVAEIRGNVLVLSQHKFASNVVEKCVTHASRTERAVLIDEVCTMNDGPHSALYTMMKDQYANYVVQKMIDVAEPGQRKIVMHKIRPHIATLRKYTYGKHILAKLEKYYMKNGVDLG
In a few lines: as §1

In assay [7] the target is PUM1 PUF domain R1-SRD (Homo sapiens, UniProt Q14671 828-1176, Q867D). The essentials: as §1
The target of assay [8] is PUM1 PUF domain R8-LYL (Homo sapiens, UniProt Q14671 828-1176, N1122L;Q1126L). The essentials:
as §1

For assay [9], the target named is T2, PUM1 PUF domain R6-RYK (Homo sapiens, UniProt Q14671 828-1176, N1043R;Q1047K).
T2 sequence: T1 sequence with V216R, W217Y, I220K
The essentials:
as §1

Assay [10] deals with PUM1 PUF domain R8-RKV (Homo sapiens, UniProt Q14671 828-1176, N1122R;Y1123K;Q1126V). In a few lines:
as §1

Take “GGCUAGAACUAGUGGAUCCCCCGGCGCCCGGCGGCUCGAGCCCGGGUAAGUGUUAAUAGUCUGCAUGCCGCCGGGCGCCAUGCCUGCAGGUCGACUCUAGAAAACAUG”: the binding signal was 3.3 log2 enrichment (interaction score) in assay [1] and 4.12 log2 enrichment (interaction score) in assay [2].

Regarding “GGCUAGAACUAGUGGAUCCCCCGGCGCCCGGCGGCUCGAGCCCGGGUAAGUGUACAUAGUCUGCAUGCCGCCGGGCGCCAUGCCUGCAGGUCGACUCUAGAAAACAUG”, the binding signal in assay [3] is 3.3 log2 enrichment (interaction score). “GGCUAGAACUAGUGGAUCCCCCGGCGCCCGGCGGCUCGAGCCCGGGUAAGUGUCAAUAGUCUGCAUGCCGCCGGGCGCCAUGCCUGCAGGUCGACUCUAGAAAACAUG”: the values for the binding signal in assay [1], in assay [4] and in assay [2] were 3.03 log2 enrichment (interaction score), 3.42 log2 enrichment (interaction score) and 3.04 log2 enrichment (interaction score), respectively. Turning to “GGCUAGAACUAGUGGAUCCCCCGGCGCCCGGCGGCUCGAGCCCGGGUAAGUGUAAAUCGUCUGCAUGCCGCCGGGCGCCAUGCCUGCAGGUCGACUCUAGAAAACAUG”, the binding signal in assay [5] is 2.79 log2 enrichment (interaction score).

For the sequence “GGCUAGAACUAGUGGAUCCCCCGGCGCCCGGCGGCUCGAGCCCGGGUAAGUGUAUAUAGUCUGCAUGCCGCCGGGCGCCAUGCCUGCAGGUCGACUCUAGAAAACAUG”, the binding signal in [3] is 3.71 log2 enrichment (interaction score).

As for “GGCUAGAACUAGUGGAUCCCCCGGCGCCCGGCGGCUCGAGCCCGGGUAAGUGUAAAUUGUCUGCAUGCCGCCGGGCGCCAUGCCUGCAGGUCGACUCUAGAAAACAUG”, in assay [5], the binding signal was 1.58 log2 enrichment (interaction score). With “GGCUAGAACUAGUGGAUCCCCCGGCGCCCGGCGGCUCGAGCCCGGGUAAGUGAAAAUAGUCUGCAUGCCGCCGGGCGCCAUGCCUGCAGGUCGACUCUAGAAAACAUG”, the binding signal in assay [6] is 5.74 log2 enrichment (interaction score). In the case of “GGCUAGAACUAGUGGAUCCCCCGGCGCCCGGCGGCUCGAGCCCGGGUAAGUGUAAAUGGUCUGCAUGCCGCCGGGCGCCAUGCCUGCAGGUCGACUCUAGAAAACAUG”, in assay [7], the binding signal is 3.35 log2 enrichment (interaction score). On to “GGCUAGAACUAGUGGAUCCCCCGGCGCCCGGCGGCUCGAGCCCGGGUAAGUGUAGAUAGUCUGCAUGCCGCCGGGCGCCAUGCCUGCAGGUCGACUCUAGAAAACAUG”, for which, in [3], the binding signal is 1.6 log2 enrichment (interaction score).

For the sequence “GGCUAGAACUAGUGGAUCCCCCGGCGCCCGGCGGCUCGAGCCCGGGUAAGUGUGAAUAGUCUGCAUGCCGCCGGGCGCCAUGCCUGCAGGUCGACUCUAGAAAACAUG”, the binding signal in [4] was 2.92 log2 enrichment (interaction score); in assay [2], 0.9 log2 enrichment (interaction score).

For “GGCUAGAACUAGUGGAUCCCCCGGCGCCCGGCGGCUCGAGCCCGGGUAAGUGUAAAUAGUCUGCAUGCCGCCGGGCGCCAUGCCUGCAGGUCGACUCUAGAAAACAUG”, the binding signal was 0.84 log2 enrichment (interaction score) in assay [8]; 2.44 log2 enrichment (interaction score) in [3]; 1.35 log2 enrichment (interaction score) in assay [4]; 3.06 log2 enrichment (interaction score) in assay [9]; 3.48 log2 enrichment (interaction score) in [2]. For “GGCUAGAACUAGUGGAUCCCCCGGCGCCCGGCGGCUCGAGCCCGGGUAAGCGUAAAUAGUCUGCAUGCCGCCGGGCGCCAUGCCUGCAGGUCGACUCUAGAAAACAUG”, the results for the binding signal in assay [10] and in [8] were 2.31 log2 enrichment (interaction score) and 2.29 log2 enrichment (interaction score), respectively.
